# PubChem BioAssay (EPA / NIEHS)
# Records with an inconclusive call do not appear. The source made the active and inactive calls. How the source made its calls: active means hit-call score of the fitted dose curve at least 0.9, where 1 is the maximum; inconclusive means response in the unintended direction; inactive means score below 0.9.
# Target: human Peroxisome Proliferator-activated Receptor delta (PPARd), PPARD (gene 5467) (UniProt Q03181)
# Assay: ATG_PPARd_TRANS: Attagene TRANS-FACTORIAL HepG2 Assay for human Peroxisome Proliferator-activated Receptor delta (PPARd) (AID 2283002)
# Method: ATG_TRANS is a cell-based, multiplexed-readout assay that uses HepG2, a human liver cell line, with measurements taken at 24 hours after chemical dosing in a 24-well plate.ATG_PPARd_TRANS is one of 30 assay component(s) measured or calculated from the ATG_TRANS assay. It is designed to make measurements of mRNA induction, a form of inducible reporter, as detected with fluorescence intensity signals by Reverse transcription polymerase chain reaction (RT-PCR) and Capillary electrophoresis technology.Data from the assay component ATG_PPARd_TRANS was analyzed into 1 assay endpoint. This assay endpoint, ATG_PPARd_TRANS, was analyzed in the positive analysis fitting direction relative to DMSO as the negative control and baseline of activity. Using a type of inducible reporter, measures of mRNA for gain-of-signal activity can be used to understand the reporter gene at the transcription factor-level as they relate to the gene PPARD. Furthermore, this assay endpoint can be referred to as a primary readout, because this assay has produced multiple assay endpoints where this one serves a reporter gene function. To generalize the intended target to other relatable targets, this assay endpoint is annotated to the nuclear receptor intended target family, where the subfamily is non-steroidal.
# Human liver HepG2 cells are transiently transfected with multiple reporter transcription units (MRTUs) in 6-well plates using FuGene 6 reagent (Roche; 3 ml FuGene/1 mg DNA). The MRTU constructs are regulated by a cis-regulating element (promoter). […] A major difference between the CIS and TRANS system is that in CIS activities of endogenous TFs are measured, whereas the TRANS assay evaluates changes in activities of exogenous, chimeric NR-Gal4 proteins. […] At the end of 24 hour incubation, total RNA was isolated using TriZol reagent (Invitrogen). The isolated RNA is then reverse-transcribed using oligo(dT) primer and Mo-MLV reverse transcriptase (Invitrogen) with DNAse I (Ambion) treatment for 30 min. The one-tenth of the produced cDNA was amplified by PCR using Taq DNA polymerase (Invitrogen) and two reporter sequence-specific primers. The PCR products were fluorescently labeled by primer extension with 6-arboxyfluorescein (6-FAM) 5'-labeled reporter sequence-specific primer (2 min at 95 C, 20 s at 68 C and 10 min at 72 C) and these products were digested with 5U of HpaI (New England Biolabs) for 2h at 37 C. The fragments were purified using Qiaquick PCR columns (Qiagen), analyzed on an ABI 3130xL genetic analyzer (Applied Biosystems) with peak positions identified by using a set of X-rhodamine (ROX)-labeled MapMarker1000 molecular weight standards (BioVentures). The raw capillary electrophoresis data was processed using Attagraph software (Attagene).
# human Peroxisome Proliferator-activated Receptor delta (PPARd), PPARD (gene 5467), sequence (Q03181 whole entry, looked up): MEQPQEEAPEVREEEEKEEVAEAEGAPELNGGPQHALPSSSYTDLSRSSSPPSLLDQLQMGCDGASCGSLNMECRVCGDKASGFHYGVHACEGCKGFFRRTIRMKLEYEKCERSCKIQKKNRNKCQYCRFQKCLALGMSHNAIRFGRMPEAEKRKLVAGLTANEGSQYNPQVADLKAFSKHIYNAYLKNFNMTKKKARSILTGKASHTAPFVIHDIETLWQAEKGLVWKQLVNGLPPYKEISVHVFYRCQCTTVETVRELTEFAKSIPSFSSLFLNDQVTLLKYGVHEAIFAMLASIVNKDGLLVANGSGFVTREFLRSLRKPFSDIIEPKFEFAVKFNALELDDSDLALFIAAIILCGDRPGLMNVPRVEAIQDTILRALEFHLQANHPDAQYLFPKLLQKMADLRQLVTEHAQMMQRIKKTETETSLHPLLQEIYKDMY
row,SMILES,outcome
1,CCOC(OCC)OCC,inactive
2,CCN(CC)c1ccc(N=Nc2ccccc2)cc1,inactive
3,COCCOCCC[Si](C)(O[Si](C)(C)C)O[Si](C)(C)C,inactive
4,CCC(=O)OC(C)c1ccccc1 (stereo not given),inactive
5,CCCCCCCCCCCCC[N+](C)(C)Cc1ccccc1,inactive
6,Cc1ccc(S(=O)(=O)C(I)I)cc1,inactive
7,CCCCCCCC/C=C\CCCCCCCC(=O)OCC(O)CO (stereo not given),inactive
8,O=C1C=CC(=O)N1c1ccc(Cc2ccc(N3C(=O)C=CC3=O)cc2)cc1,inactive
9,CCn1c2ccccc2c2ccccc21,inactive
10,O=C(O)CCC(F)(F)C(F)(F)C(F)(F)C(F)(F)C(F)(F)C(F)(F)C(F)(F)F,inactive
11,O=C1C=CC(=O)N1c1ccccc1,inactive
12,Cc1ccc2c(c1)OCC(=O)CO2,inactive
13,O=S(=O)(O)c1ccc(Cl)cc1,inactive
14,CCCCCCCC/C=C\CCCCCCCC(=O)N(C)CC(=O)O,inactive
15,O=C(O)C(F)(F)C(F)(F)C(F)(F)C(F)(F)C(F)(F)C(F)(F)C(F)F,inactive
16,CC1=CCC(=O)O1,inactive
17,CCc1cc(Cc2cc(CC)c(N)c(CC)c2)cc(CC)c1N,inactive
18,O=S(=O)(O)CCC(F)(F)C(F)(F)C(F)(F)C(F)(F)F,inactive
19,CCc1cccc(C)c1N(C(=O)C(=O)O)C(C)COC (stereo not given),inactive
20,CC(C)Nc1ccc(NC(C)C)c2c1C(=O)c1ccccc1C2=O,inactive

row,SMILES,outcome
1,CCCCC(CC)COC(=O)c1ccc(N(C)C)cc1 (stereo not given),inactive
2,Cc1ccc(O)c(-n2nc3ccccc3n2)c1,inactive
3,CN(N=O)C(=O)N[C@@H]1[C@@H](O)[C@H](O)[C@@H](CO)O[C@@H]1O,inactive
4,CCN(CC)c1ccc(C=O)cc1,inactive
5,CCN(CCO)S(=O)(=O)C(F)(F)C(F)(F)C(F)(F)C(F)(F)C(F)(F)C(F)(F)C(F)(F)C(F)(F)F,inactive
6,FC(F)(F)C(F)(F)C(F)(F)C(F)(F)C(F)(F)C(F)(F)C(F)(F)CCI,inactive
7,COCCC(=O)OC,inactive
8,O=C(Cl)c1ccc(Cl)cc1Cl,inactive
9,CNS(=O)(=O)C(F)(F)C(F)(F)C(F)(F)C(F)(F)C(F)(F)C(F)(F)C(F)(F)C(F)(F)F,inactive
10,O=C1c2ccccc2C(=O)c2c(Cl)cccc21,inactive
11,N#Cc1ccccc1O,inactive
12,CCC(Cc1c(I)cc(I)c(N)c1I)C(=O)O (stereo not given),inactive
13,CCCCCCCCCCCCCC[P+](CCCC)(CCCC)CCCC,inactive
14,OCCCc1cccnc1,inactive
15,O=S(=O)(O)CCC(F)(F)C(F)(F)C(F)(F)C(F)(F)C(F)(F)C(F)(F)C(F)(F)C(F)(F)F,inactive
16,O=C=Nc1cccc2c(N=C=O)cccc12,inactive
17,OCCCC(F)(F)C(F)(F)C(F)(F)C(F)(F)C(F)(F)C(F)(F)C(F)(F)C(F)(F)F,inactive
18,CC(C)(C)C(=O)C1C(=O)c2ccccc2C1=O,inactive
19,COC(F)(C(F)F)C(F)(F)F (stereo not given),inactive
20,CC(C)(C)c1cc(CCC(=O)OCC(COC(=O)CCc2cc(C(C)(C)C)c(O)c(C(C)(C)C)c2)(COC(=O)CCc2cc(C(C)(C)C)c(O)c(C(C)(C)C)c2)COC(=O)CCc2cc(C(C)(C)C)c(O)c(C(C)(C)C)c2)cc(C(C)(C)C)c1O,inactive
